Measurements as given in PubChem BioAssay (NCATS).
Results filed as inconclusive are left out. Activity calls are given as the source filed them. The call rests on the fitted dose curve; in most records, active means well fitted curve in the direction sought with a large enough effect; inconclusive means small, poorly fitted or top-dose-only effect, or another doubt; inactive means no such curve, though single readings can be large; an effect the other way counts as inactive or inconclusive. Square brackets hold non-standard residues; d marks the D form. Peptide text beside a SMILES is read from it. * marks the point of attachment. ξ: configuration not given here. Hexanoyl = CCCCCC(=O)*; ξL = CC(C)CC(N)C(=O)O

Assay: qHTS for Hypoxia signaling pathway (HIF-1) agonists against the NCATS CANVASS Library (AID 1347375)
Conditions: HRE-bla ME-180 cells, HIF-1 beta-lactamase reporter, 17 h; series mostly up to 38.3 µM; activation: at the top concentration
Outline: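 An HRE-beta-lactamase ME-180 line is exposed for 17 h to an 11-point compound series, then read by CCF4-AM FRET. Cytotoxicity is measured in parallel in the same wells with CellTiter-Glo, and autofluorescence is checked separately.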
Further: 0% is about no effect.

SMILES | activation
CC(=O)N[C@H](C)c1nc(/C=C/C=C/C(=O)CC2CC(=O)CC[C@]2(C)O)cs1 (some centres not stated) | 0.627% (inactive)
CN1C(=O)C(=O)N2C(=C[C@]3(c4c[nH]c5ccccc45)c4ccccc4N[C@H]23)C1=O | 2.28% (inactive)
C/C=C1/C2=CCCN3C(=O)O[C@H]([C@H]1O)[C@H]23 | 1.02% (inactive)
O=C1CC(c2ccc(O)cc2)Oc2ccccc21 (configuration not stated) | 2.88% (inactive)
COc1c(O)cc(O)c2c(=O)cc(-c3ccccc3)oc12 | 3.71% (inactive)
COC1C(C)OC(OCC23C[C@@H]4[C@H](C)CC[C@H]4C4(C=O)CC2C=C(C(C)C)C34C(=O)O)[C@@H](O)[C@H]1O (some centres not stated) | -2.47% (inactive)
CN1CC[C@@]2([C@@]34CCN(C)[C@@H]3Nc3ccccc34)c3ccccc3N[C@@H]12 | 4.95% (inactive)
COc1ccc(-c2oc3cc(OC)cc(OC)c3c(=O)c2O)cc1 | -2.55% (inactive)
CC[C@@H](C)[C@H]1NC(=O)C(CC(C)C)NC(=O)[C@@H](CC(C)C)NC(=O)[C@H](Cc2c[nH]c3ccccc23)NC(=O)CNC(=O)[C@@H](CC(N)=O)NC1=O (stereo partly drawn) (cyclo(GW[dL][ξL][dI][dN])) | 10% (inactive)
Cc1cc(O)cc2c1C(=O)c1c(O)cc(O)cc1C2=O | 3.11% (inactive)
C=C[C@]1(C)CC[C@@H]([C@H](C)C(=O)CC=C(C)C)O1 | -1.33% (inactive)
CC[C@@H]1C[C@@]2(CC)OC(=O)[C@@]3(CC)[C@H](CC)[C@@H]1[C@@H]23 | 4.37% (inactive)
[C-]#[N+][C@@]12C(=O)[C@@H]3[C@@H](O[C@@]4(C(=O)N(C)c5cccc1c54)C3(C)C)C(=O)[C@@]2(C)C=C | 7.3% (inactive)
COC(=O)c1cccc2oc(-c3cccc4oc(-c5c(C)cccc5O)nc34)nc12 | -0.368% (inactive)
C[C@@]12CCC[C@@](C)(C(=O)OP(=O)(O)OC[C@H]3O[C@@H](n4cnc5c(N)ncnc54)[C@H](O)[C@@H]3O)[C@H]1C[C@@H](O)[C@@]13C[C@@H](CC[C@@H]21)[C@](C)(O)C3 | 0.872% (inactive)
CCC(C)=C1OC(=O)[C@H](C)[C@H](O)[C@H](Cc2cccnc2)NC(=O)C(NC(=O)c2ncccc2O)C(C)OC1=O (some centres not stated) | 1.63% (inactive)
C[C@@]12CCC[C@@](C)(C(=O)O)[C@H]1CC[C@@]13C[C@@H](CC[C@H]12)[C@](C)(O)C3 | 2.73% (inactive)
O=C1OC(CCO)c2cccc(O)c21 (configuration not stated) | -1.72% (inactive)

SMILES | activation
C=C1C[C@]23C=CC(=O)[C@@](C)(CCCC(C)C(=O)N[C@@H](CO)C(=O)O)[C@@H]2C[C@@H]1CC3 (some centres not stated) | 2.35% (inactive)
COc1cc2ccc(=O)oc2c(O)c1O[C@@H]1O[C@H](CO)[C@@H](O)[C@H](O)[C@H]1O | 13.1% [at 22.9 µM] (inactive)
C/C(=C\[C@@H](C)CC/C=C/CC/C=C/C(=O)O)[C@@H](O)[C@H](C)C(=O)CCCC1CC(=O)NC(=O)C1 | 2.57% (inactive)
CO[C@@H](C[C@@H](C)[C@@H](O)/C=C/C=C/CNC(=O)C(C)(C)[C@H](O)\C(C)=C/C=C\C=C\Cc1cnco1)[C@]1(O)[C@@H](C)C(=O)N(C)[C@@]12COC2=O | -0.958% (inactive)
O=C1CC(c2ccc(O)cc2)Oc2cc(O)ccc21 (configuration not stated) | 5.55% (inactive)
C[C@@]12CCC[C@@](C)(C(=O)O)[C@H]1C[C@@H](O)[C@@]13C[C@@H](CC[C@@H]21)[C@](C)(O)C3 | 2.77% (inactive)
O=Cc1ccc2n1C[C@]1(OC2)O[C@H](CO)[C@@H](O)[C@@H]1O | -0.775% (inactive)
C=C[C@@]1(C)CC[C@@H]([C@H](C)C(C)=O)O1 | -0.758% (inactive)
C/C=C(/CO)C(=O)O[C@@H]1[C@H](O)[C@@H](C(=O)OC)O[C@@H]2C[C@H]3OC(n4cnc5c(N)ncnc54)[C@H](OC)[C@H]3O[C@@]12O (some centres not stated) | 2.72% (inactive)
C/C=C/[C@H]1[C@H]2C(=O)c3c(O)c(C)c(O)c(C)c3[C@]1(C(=O)O)C(=O)C=C2C | 2.16% (inactive)
C[C@@]12C[C@@H](C[C@@H]3C(=O)O[C@@H](c4ccoc4)[C@H](OC(=O)c4ccccc4)[C@@H]31)OC2=O | -1.48% (inactive)
C=C1CCC2C(C)(C(=O)O)CCC(CC/C(C)=C/C(=O)NC(CCC(N)=O)C(=O)O)[C@@]2(C)C1 (some centres not stated) | 4.12% (inactive)
C=C1[C@@]2(C)CC3C4(C)CCC(O)C(C)(C)C4CCC3(C)[C@]1(C(=O)OC)C(=O)C(C)(O)C2=O (some centres not stated) | 2.89% (inactive)
CC(C)=CCC[C@]1(C)[C@H]2CC(=O)[C@@]3(CO3)[C@@H]1C2 | -0.957% (inactive)
CCCCCC(=O)N[C@@H](CC(C)C)C(=O)N[C@H](C=O)CCC(=O)O (Hexanoyl-Leu-Glu-aldehyde) | 2.17% (inactive)
COc1ccc([C@@H]2c3cc4c(cc3C(=O)C(C)C2C)OCO4)cc1OC (some centres not stated) | 8.54% (inactive)
CC1(C)CC[C@]2(CO)CC[C@]3(C)C(=CCC4[C@@]5(C)CC[C@H](O)C(C)(C)C5CC[C@]43C)C2C1 (some centres not stated) | 0.81% (inactive)

Assay: 10-beta competent E. coli microbial cell viability qHTS against the NCATS CANVASS Library (AID 1347376)
Conditions: E. coli 10-beta viability, BacTiter-Glo ATP luminescence, overnight; series mostly up to 46.1 µM; activity change, negative = cytotoxic: at the top concentration
Outline: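 Overnight 37C exposure of 10-beta E. coli (0.2 OD) to an 11-point concentration series; ATP-based luminescence after 20 min room-temperature reagent incubation; daunomycin as control.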

SMILES | activity change, negative = cytotoxic
CC(=O)N[C@H](C)c1nc(/C=C/C=C/C(=O)CC2CC(=O)CC[C@]2(C)O)cs1 (some centres not stated) | -11.8% (inactive)
CN1C(=O)C(=O)N2C(=C[C@]3(c4c[nH]c5ccccc45)c4ccccc4N[C@H]23)C1=O | -2.67% (inactive)
CN1CC[C@]23c4ccccc4N[C@H]1[C@]21CCN(C)[C@H]3Nc2ccccc21 | 2.08% (inactive)
COc1c(O)cc(O)c2c(=O)cc(-c3ccccc3)oc12 | -14.8% (inactive)
COC1C(C)OC(OCC23C[C@@H]4[C@H](C)CC[C@H]4C4(C=O)CC2C=C(C(C)C)C34C(=O)O)[C@@H](O)[C@H]1O (some centres not stated) | -9.67% (inactive)
CN1CC[C@@]2([C@@]34CCN(C)[C@@H]3Nc3ccccc34)c3ccccc3N[C@@H]12 | -6.33% (inactive)
COc1ccc(-c2oc3cc(OC)cc(OC)c3c(=O)c2O)cc1 | -8.52% (inactive)
CC[C@@H](C)[C@H]1NC(=O)C(CC(C)C)NC(=O)[C@@H](CC(C)C)NC(=O)[C@H](Cc2c[nH]c3ccccc23)NC(=O)CNC(=O)[C@@H](CC(N)=O)NC1=O (stereo partly drawn) (cyclo(GW[dL][ξL][dI][dN])) | -5.83% (inactive)
Cc1cc(O)cc2c1C(=O)c1c(O)cc(O)cc1C2=O | 26.9% (inactive)
C=C(Cl)[C@](Cl)(CBr)CC[C@@H](Br)C(C)(C)Cl | 20.8% (inactive)
C=C(C)C(=O)O[C@H]1C[C@@]2(C)OC(=CC2=O)/C(C)=C\[C@H]2OC(=O)C(=C)[C@H]12 | -3.38% (inactive)
C=C[C@]1(C)CC[C@@H]([C@H](C)C(=O)CC=C(C)C)O1 | -10.1% (inactive)
CC[C@@H]1C[C@@]2(CC)OC(=O)[C@@]3(CC)[C@H](CC)[C@@H]1[C@@H]23 | -7.24% (inactive)
[C-]#[N+][C@@]12C(=O)[C@@H]3[C@@H](O[C@@]4(C(=O)N(C)c5cccc1c54)C3(C)C)C(=O)[C@@]2(C)C=C | -8.55% (inactive)
COC(=O)c1cccc2oc(-c3cccc4oc(-c5c(C)cccc5O)nc34)nc12 | 8.95% (inactive)
C[C@@]12CCC[C@@](C)(C(=O)OP(=O)(O)OC[C@H]3O[C@@H](n4cnc5c(N)ncnc54)[C@H](O)[C@@H]3O)[C@H]1C[C@@H](O)[C@@]13C[C@@H](CC[C@@H]21)[C@](C)(O)C3 | 1.67% (inactive)
CCC(C)=C1OC(=O)[C@H](C)[C@H](O)[C@H](Cc2cccnc2)NC(=O)C(NC(=O)c2ncccc2O)C(C)OC1=O (some centres not stated) | 4.18% (inactive)
C[C@@]12CCC[C@@](C)(C(=O)O)[C@H]1CC[C@@]13C[C@@H](CC[C@H]12)[C@](C)(O)C3 | -6.48% (inactive)
O=C1OC(CCO)c2cccc(O)c21 (configuration not stated) | -4.6% (inactive)

SMILES | activity change, negative = cytotoxic
C=C1C[C@]23C=CC(=O)[C@@](C)(CCCC(C)C(=O)N[C@@H](CO)C(=O)O)[C@@H]2C[C@@H]1CC3 (some centres not stated) | -2.17% (inactive)
COc1cc2ccc(=O)oc2c(O)c1O[C@@H]1O[C@H](CO)[C@@H](O)[C@H](O)[C@H]1O | 1.9% [at 27.5 µM] (inactive)
C/C(=C\[C@@H](C)CC/C=C/CC/C=C/C(=O)O)[C@@H](O)[C@H](C)C(=O)CCCC1CC(=O)NC(=O)C1 | 8.68% (inactive)
CO[C@@H](C[C@@H](C)[C@@H](O)/C=C/C=C/CNC(=O)C(C)(C)[C@H](O)\C(C)=C/C=C\C=C\Cc1cnco1)[C@]1(O)[C@@H](C)C(=O)N(C)[C@@]12COC2=O | 0.0457% (inactive)
O=C1CC(c2ccc(O)cc2)Oc2cc(O)cc(O)c21 (configuration not stated) | 15.7% (inactive)
O=C1CC(c2ccc(O)cc2)Oc2cc(O)ccc21 (configuration not stated) | -16.6% (inactive)
CN1CC[C@@]23c4ccccc4N[C@@H]1[C@@]21CCN(C)[C@@H]3Nc2ccccc21 | -13.8% (inactive)
O=Cc1ccc2n1C[C@]1(OC2)O[C@H](CO)[C@@H](O)[C@@H]1O | -0.384% (inactive)
C=C[C@@]1(C)CC[C@@H]([C@H](C)C(C)=O)O1 | -8.32% (inactive)
C/C=C(/CO)C(=O)O[C@@H]1[C@H](O)[C@@H](C(=O)OC)O[C@@H]2C[C@H]3OC(n4cnc5c(N)ncnc54)[C@H](OC)[C@H]3O[C@@]12O (some centres not stated) | -6.53% (inactive)
C/C=C/[C@H]1[C@H]2C(=O)c3c(O)c(C)c(O)c(C)c3[C@]1(C(=O)O)C(=O)C=C2C | -8.51% (inactive)
C[C@@]12C[C@@H](C[C@@H]3C(=O)O[C@@H](c4ccoc4)[C@H](OC(=O)c4ccccc4)[C@@H]31)OC2=O | -1.35% (inactive)
C=C1CCC2C(C)(C(=O)O)CCC(CC/C(C)=C/C(=O)NC(CCC(N)=O)C(=O)O)[C@@]2(C)C1 (some centres not stated) | 1.77% (inactive)
C=C1[C@@]2(C)CC3C4(C)CCC(O)C(C)(C)C4CCC3(C)[C@]1(C(=O)OC)C(=O)C(C)(O)C2=O (some centres not stated) | 6.03% (inactive)
CC(C)=CCC[C@]1(C)[C@H]2CC(=O)[C@@]3(CO3)[C@@H]1C2 | -10.4% (inactive)
CCCCCC(=O)N[C@@H](CC(C)C)C(=O)N[C@H](C=O)CCC(=O)O (Hexanoyl-Leu-Glu-aldehyde) | -7.12% (inactive)
COc1ccc([C@@H]2c3cc4c(cc3C(=O)C(C)C2C)OCO4)cc1OC (some centres not stated) | 5.22% (inactive)
CC1(C)CC[C@]2(CO)CC[C@]3(C)C(=CCC4[C@@]5(C)CC[C@H](O)C(C)(C)C5CC[C@]43C)C2C1 (some centres not stated) | -8% (inactive)
